The results in this text go back to PubChem BioAssay (NCI).

Common to all, as to experiment: NCI-60 one-dose screen, 48 h (100 = growth as untreated, 0 = no growth, -100 = all killed)
Holding throughout (conditions): 10 µM unless noted

Assay [1] deals with HCT-15 colon.
Assay [2] relates to HT29 colon.
The subject of assay [3] is SNB-75 CNS.
Assay [4] concerns SNB-19 CNS.
The subject of assay [5] is U251 CNS.
Assay [6] concerns PC-3 prostate.
Assay [7] deals with SK-MEL-5 melanoma.
Assay [8] concerns UACC-62 melanoma.
Assay [9] deals with SK-MEL-28 melanoma.
The test system of assay [10] is LOX IMVI melanoma.

Each structure is given as a SMILES string. Compounds without any hit were thinned out: in the full panel of roughly 83,000, 20% have a hit.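 96-well plates, one dose, 48 hours. Percent growth reported; active if below 10.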 Values without a mark were called inactive. Activity calls are given as the source filed them.

As for `CC(=O)OCC1OC(OCC2OC(OC(C)=O)C(OC(C)=O)C(OC(C)=O)C2OC(C)=O)C(OC(C)=O)C(OC(C)=O)C1OC(C)=O` (stereo unspecified), the growth in assay [1] was 96.7%; in assay [2], 103%; in assay [3], 92.8%; in assay [4], 100%; in assay [5], 92%; in assay [6], 93.5%. For the same compound, the figures for the growth in assay [7], in assay [8] and in [9] were 94.2%, 92.2% and 104%, respectively.
As for `Clc1ccc(-c2nc(-c3ccco3)cn3ccnc23)cc1`, the growth in assay [1] is 50.1%; in assay [2], 40.3%; in assay [3], 32%; in assay [4], 30.6%; in assay [5], -51.3% (active); in [6], 60.2%. For the same compound, the figures for the growth in [7], in [8] and in [9] were 58%, 88% and 102%, respectively.
For `O=c1cc(C2NCCc3c2[nH]c2ccccc32)c2c(ccc3ccccc32)o1` (stereo unspecified), the growth in [1] is 44.5%; in assay [2], 56.2%; in assay [3], 51.6%; in [4], 88.3%; in [5], 66.1%; in [6] it was 56%. For the same compound, the growth in assay [7] is 76.4%; in assay [8] it was 48.7%; in [9], 92.7%.
For `CCN1C(=O)/C(=c2\sc3n(c2=O)C2C(NN=3)N(CC)C(=S)N2CC)c2ccccc21` (stereo unspecified), the growth in assay [1] was 100%; in assay [2], 111%; in [3] it was 84.6%; in assay [4], 97.2%; in assay [5], 97.3%; in assay [6] it was 94%. Moreover, the values for the growth in assay [7], in assay [8] and in [9] were 103%, 97.8% and 108%, respectively.
`CCCCn1c(=O)c(C2CNC(=O)c3ccccc3N2)cc2ccccc21` (stereo unspecified): the growth in assay [1] was 101%; in assay [2], 103%; in [3] it was 84%; in assay [4], 91%; in assay [5] it was 98%; in [6], 106%. Moreover, the results for the growth in [7], in assay [8] and in assay [9] were 102%, 88.4% and 102%, respectively.
For the compound `Clc1cccc(Cl)c1Cn1c(-c2cncs2)nc2ccccc21`, the growth in assay [1] is 79.5%; in assay [2], 91.5%; in assay [3], 83.1%; in assay [4], 97.8%; in assay [5] it was 93.7%; in assay [6], 62.2%. Moreover, the growth in assay [7] was 58.9%; in [8], 61.2%; in assay [9], 105%.
Turning to `COc1ccc(-c2cn[nH]c2-c2cc(OC)c3c(c2)OCO3)cc1`, the growth in [1] was 18.6%; in assay [2], 5.01% (active); in assay [3], -12.9% (active); in [4] it was 41.7%; in assay [5], 9.27% (active); in assay [6], 11.1%. In addition, the growth is 32% in assay [7], 15.8% in [8] and 39.4% in [9].
For the compound `O=C(NCCCN1CCN(CCCNC(=O)C2CCCCC2)CC1)C1CCCCC1`, the growth is 97.5% in assay [1]; 108% in assay [2]; 88.7% in [3]; 107% in [4]; 96.9% in assay [5]; 91.3% in assay [6]. The values for the growth in [7], in assay [8] and in assay [9] were 105%, 98.3% and 99.7%, respectively.
With `COc1ccc(-c2nnc(COc3ccc(NC(=O)Nc4ccc(Cl)c(C(F)(F)F)c4)cc3F)o2)cc1`, the growth in assay [1] is 8.08% (active); in assay [2] it was 9.28% (active); in [3], 15.6%; in assay [4] it was 21.7%; in assay [5], -26.6% (active); in assay [6] it was -8.78% (active). The growth in assay [7] was 12.3%; in [8], 19.2%; in assay [9] it was 1.13% (active).
As to `COc1cc(NC(=O)CCl)ccc(=O)c1`, the growth in assay [1] was 28.6%; in [2], 70.1%; in [3], 72%; in assay [4] it was 93%; in [5] it was 31.9%; in assay [6], 74.6%. In addition, the growth is 75% in assay [7], 57.2% in assay [8] and 85.4% in assay [9].
As for `Nc1c(C(=O)Nc2ccccc2)sc2nc3c(cc12)CCC3`, the growth in assay [1] was 55.7%; in [2] it was 88%; in assay [3], 65.5%; in assay [4], 85.1%; in assay [5] it was 70.9%; in assay [6], 81%. For the same compound, the figures for the growth in assay [7], in [8] and in assay [9] were 68.7%, 69.8% and 80.4%, respectively.
Turning to `O=S(=O)(NCCCNc1nccc(-c2c(-c3ccc(O)cc3)nc3sccn23)n1)c1ccc(F)cc1`, the growth is 10% (active) in [1]; 7.73% (active) in assay [2]; 17.8% in assay [3]; 35.1% in assay [4]; 11.1% in [5]; 19.3% in assay [6]. Also, the growth is -85.1% (active) in [7], -1.06% (active) in assay [8] and -6.84% (active) in [9].
As for `CN(C)c1ncc(-c2ccc(C(F)(F)F)cc2)c(NC2CCCCCC2)n1`, the growth in assay [1] was 77.4%; in assay [2], 34.4%; in assay [3], 78.2%; in assay [4], 71.8%; in [5] it was 40.1%; in [6] it was 22%. The figures for the growth in [7], in assay [8] and in [9] were 39.6%, 31.4% and 48.9%, respectively.
For the compound `CCn1cc(C(=O)O)c(=O)c2cc(F)c(N3CCN(S(=O)(=O)c4cccc5ccccc45)CC3)cc21`, the growth in [1] is 11.1%; in [2], 3.96% (active); in assay [3], 14.1%; in assay [4], 28.8%; in assay [5] it was 14.2%; in [6], 7.82% (active). Further, the growth in assay [7] was -46% (active); in assay [8] it was 31.2%; in assay [9] it was 59.2%.
With `COc1cc(C2C3=C(COC3=O)Nc3c2ccc2c3CCCC2)cc2c1OCO2` (stereo unspecified), the growth in assay [1] was 11.2%; in assay [2], -3.84% (active); in assay [3], 34.3%; in assay [4] it was 36.1%; in assay [5] it was 23.1%; in assay [6], 31.7%. Also, the growth in assay [7] is -18.8% (active); in assay [8] it was 36.4%; in assay [10], 27.7%; in assay [9], 70.1%.
